The assay can be described thus: qHTS Assay for NPC1 Promoter Activators: Initial hit validation from the primary screen. As to conditions: Huh7 NPC1 promoter-luciferase reporter, luminescence, 24 h; series mostly up to 46.1 µM. In outline:
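Huh7 cells stably carrying NPC1 promoter-luciferase, 1500 cells per well in OP-MEM I with 10% FBS; compounds added after 2 hours and incubated 24 hours at 37C. Luminescence read 10 minutes after Amplite luciferase reagent.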
On the technique in general: In qHTS, concentration-response curves come from the screen itself.

Records with an inconclusive call do not appear. Where a call stands in place of a potency, no number is given. The source made the active and inactive calls. Calls come from the whole dose curve; as a rule, active = well fitted activation curve with a large enough effect; inconclusive = small, poorly fitted or top-dose-only effect; inactive = flat fitted curve, though single readings scatter.
Potency is the fitted concentration of half-maximal effect.

Regarding `COc1cccc(CNC(=O)CN(c2cc(C)cc(C)c2)S(=O)(=O)c2c(C)noc2C)c1`, the Potency entry was “inactive”. Regarding `Fc1ccc(-c2nc3nc4ccccc4nc3n2Cc2ccco2)cc1`, the Potency result was “inactive”. To `Cc1ccc(C#N)c(SCC(=O)Nc2nccs2)n1` belongs 1120 nM (active); to `COc1ccc2oc(=O)c(C(=O)NC(C)c3ccccc3)cc2c1` (centres undefined), “inactive”; to `Cc1ccc(C(=O)Nc2nnc(S(=O)(=O)N3CCOCC3)s2)cc1`, “inactive”. As for `O=C(CCN1C(=O)c2ccccc2C1=O)Nc1ccc(-c2nc3ccccc3s2)cc1`, the figure is 250 nM (active); as for `C=CCc1ccc(OCCOCCNCCOC)c(OC)c1`, “inactive”; as for `COCCNC(=O)CN1C(=O)NC(c2ccccc2)(c2ccccc2)C1=O`, “inactive”. To `N#CC/C(N)=N/NC(=O)CCCNc1ncc(C(F)(F)F)cc1Cl` belongs 15800 nM (active); to `CC(=O)Nc1nnc(SCC(=O)NCCOc2ccccc2)s1`, “inactive”. Turning to `NCCOc1ccccc1-c1ccccc1`, the Potency result was “inactive”. In the case of `COc1ccc(NC(=O)CN(C)C(=O)c2ccc(=O)[nH]c2)cc1`, the Potency entry was “inactive”. As for `COc1ccc(-n2c(N)c(C(=O)NCc3ccco3)sc2=S)cc1`, the entry is “inactive”; as for `N#C/C(=C\c1ccc[nH]1)C(=O)Nc1ccccc1Cl`, 3970 nM (active).
